Results: the supplement of paper PMC12819154, “High-throughput peptide-centric local stability assay extends protein–ligand identification to membrane proteins, tissues and bacteria” (Nature Structural & Molecular Biology, 2025)
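Also: lysate desalted by size exclusion to strip endogenous ATP, peptide intensities built from DIA-NN precursor signals, and peptides missing any value discarded before comparison.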

The molecules below were run against T1, UniProt P0AES0 (assay: log2 fold change of tryptic peptide abundance, ligand vs vehicle (limited proteolysis) (log2 ratio); higher = more trypsin-susceptible (destabilized)). Conditions: peptide sequence: TGYAVKPIAGR; peptide start residue: 528; ligand concentration: 5 mM; sample: E. coli desalted lysate; replicate design: treated before aliquoting.
T1 sequence (whole entry): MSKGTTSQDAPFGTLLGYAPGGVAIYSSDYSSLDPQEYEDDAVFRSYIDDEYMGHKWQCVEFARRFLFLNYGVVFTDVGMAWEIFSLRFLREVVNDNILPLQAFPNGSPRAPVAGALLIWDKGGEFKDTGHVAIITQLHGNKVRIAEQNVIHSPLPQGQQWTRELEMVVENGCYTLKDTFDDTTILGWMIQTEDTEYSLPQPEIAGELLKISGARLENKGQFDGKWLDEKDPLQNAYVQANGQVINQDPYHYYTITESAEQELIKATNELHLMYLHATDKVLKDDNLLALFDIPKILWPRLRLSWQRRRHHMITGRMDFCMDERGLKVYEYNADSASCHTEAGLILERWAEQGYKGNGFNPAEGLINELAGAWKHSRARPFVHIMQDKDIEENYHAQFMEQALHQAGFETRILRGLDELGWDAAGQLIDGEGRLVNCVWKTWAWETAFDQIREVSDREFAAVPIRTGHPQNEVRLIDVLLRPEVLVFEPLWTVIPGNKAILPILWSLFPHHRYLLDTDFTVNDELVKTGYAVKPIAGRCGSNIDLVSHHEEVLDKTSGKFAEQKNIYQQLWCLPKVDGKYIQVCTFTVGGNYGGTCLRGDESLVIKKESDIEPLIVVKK
Method: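 HT-PELSA: desalted E. coli K-12 BW25113 lysate (with 12 mM MgCl2) incubated with 5 mM ATP (pH 7) or water for 30 min at 25 C, then a 4 min trypsin pulse at 22 C. Peptides were quantified by DIA-MS (4 replicates). Value is the peptide log2 fold change (treated/control); negative = stabilized. Scale: negative = ligand-stabilized region.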
Molecule Nc1ncnc2c1ncn2[C@@H]1O[C@H](COP(=O)(O)OP(=O)(O)OP(=O)(O)O)[C@@H](O)[C@H]1O [adenosine 5'-triphosphate] has a log2 fold change of -1.49.
